In all, about 140,000 sequences were measured (“enrichment ratio after two sorts for PhoP signalling”: median about 0, highest 2% from about 11 on). This excerpt belongs to a sample that is enriched for the highest values.
B1: PhoQ; a variant is named by its letters at X, in order, P23837 (parent)
chain: MKKLLRLFFPLSLRVRFLLATAAVVLVLSLAYGMVALIGYSVSFDKTTFRLLRGESNLFYTLAKWENNKLHVELPENIDKQSPTMTLIYDENGQLLWAQRDVPWLMKMIQPDWLKSNGFHEIEADVNDTSLLLSGDHSIQQQLQEVREDDDDAEMTHSVAVNVYPATSRMPKLTIVVVDTIPVELKSSYMVWSWFIYVLSANLLLVIPLLWVAAWWSLRPIEALAKEVRELEEHNRELLNPATTRELTSLVRNLNRLLKSERERYDKYRTTLTDLTHSLKTPLXXLQXXLRSLRSEKMSVSDAEPVMLEQISRISQQIGYYLHRASMRGGTLLSRELHPVAPLLDNLTSALNKVYQRKGVNISLDISPEISFVGEQNDFVEVMGNVLDNACKYCLEFVEISARQTDEHLYIVVEDDGPGIPLSKREVIFDRGQRVDTLRPGQGVGLAVAREITEQYEGKIVAGESMLGGARMEVIFGRQHSAPKDE

Variants of: B1
Test: enrichment ratio after two sorts for PhoP signalling (ratio (wild type AVST 3.29)); higher = more functional
Conditions: with PhoP (E. coli)

Variant | enrichment ratio
DPKY | ≤ 0.25
MCMW | ≤ 0.25
PTRL | ≤ 0.25
ETSM | ≤ 0.25
LHSW | ≤ 0.25
ASFH | ≤ 0.25
ASIL | 19.5
ASCI | 19.9
ASWN | ≤ 0.25
ASIQ | 5.62
ASCC | 18.2
ASWL | 5.05
ASII | 12.7
VRCC | ≤ 0.25
ASCE | 4.22
ASIT | 9.21
ASCS | 4.46
DFLG | ≤ 0.25
RMGP | ≤ 0.25
MITD | ≤ 0.25
PINH | ≤ 0.25
EKTC | ≤ 0.25
QEPD | ≤ 0.25
ERFK | ≤ 0.25
LKWG | ≤ 0.25
TNVF | ≤ 0.25

Variant | enrichment ratio
ASPL | 1.12
ASCL | 20.8
TARQ | ≤ 0.25
HHQY | ≤ 0.25
SPST | ≤ 0.25
NSST | ≤ 0.25
SLST | 2.81
TSST | 15
KSST | ≤ 0.25
SSST | 12.7
QMYK | ≤ 0.25
QIPN | ≤ 0.25
FCES | ≤ 0.25
VVSR | ≤ 0.25
FSWV | ≤ 0.25
NAWV | ≤ 0.25
QAWV | 20.2
KAWV | ≤ 0.25
FFWV | ≤ 0.25
QSAE | ≤ 0.25
QSYV | 14.9
QGWV | 18.5
FSAV | 0.409
QEYV | ≤ 0.25
KSYV | ≤ 0.25
QSAV | 12.1

Variant | enrichment ratio
TGVE | ≤ 0.25
HYPL | ≤ 0.25
AGIC | 3.1
RPIA | ≤ 0.25
TYVT | ≤ 0.25
AHFF | ≤ 0.25
HDNT | ≤ 0.25
WSHN | ≤ 0.25
PSPA | ≤ 0.25
LQDQ | ≤ 0.25
WDVC | ≤ 0.25
DEVE | ≤ 0.25
MMAV | 5.57
TSAV | 16.5
QGIV | ≤ 0.25
QRWV | ≤ 0.25
KSAV | ≤ 0.25
QLWV | ≤ 0.25
QPWV | ≤ 0.25
QGMS | ≤ 0.25
QQWV | 11.8
QSWV | 22.9
QQVK | ≤ 0.25
QGMV | 23.6
IYAV | ≤ 0.25
IMHI | ≤ 0.25

Variant | enrichment ratio
VVLM | 3.83
DISV | ≤ 0.25
ASKR | ≤ 0.25
NKAS | ≤ 0.25
ETLP | ≤ 0.25
QAKK | ≤ 0.25
YNYA | ≤ 0.25
WNDE | ≤ 0.25
QGMW | ≤ 0.25
QAYV | 12.6
QGMI | 19.9
FFMI | ≤ 0.25
QAYI | 8.06
KAYV | ≤ 0.25
WHSE | ≤ 0.25
PFWH | ≤ 0.25
WKDV | ≤ 0.25
GTCA | ≤ 0.25
GNNT | ≤ 0.25
GNCI | 14.4
GNYI | ≤ 0.25
GNLA | 7.72
GTCI | 11.7
GNHF | ≤ 0.25
GTCK | ≤ 0.25
GNLT | 16.5

Variant | enrichment ratio
DCAI | ≤ 0.25
WVLT | ≤ 0.25
WFHM | ≤ 0.25
TILT | 2.41
RNAL | ≤ 0.25
MLVQ | ≤ 0.25
VEVV | 2.45
YEIT | ≤ 0.25
KFTH | ≤ 0.25
NGCC | ≤ 0.25
GGCC | 1.09
FGCH | ≤ 0.25
HGCC | ≤ 0.25
AGCC | 16.1
AICC | 5.26
SGCC | 14.2
QGCC | ≤ 0.25
TGCC | 21.5
SGFH | ≤ 0.25
SGCH | 8.61
FGCC | 13.2
EIKT | ≤ 0.25
ELGV | ≤ 0.25
GQWY | ≤ 0.25
AMER | ≤ 0.25
SFYL | ≤ 0.25

Variant | enrichment ratio
SREH | ≤ 0.25
GSFE | ≤ 0.25
CYLP | ≤ 0.25
LTCC | ≤ 0.25
FDCC | ≤ 0.25
TDCC | 12.6
FVLE | ≤ 0.25
KTTE | ≤ 0.25
PKGP | 4.39
KCLF | ≤ 0.25
SPLF | ≤ 0.25
AQLF | 15.8
AKLF | 7.81
GCLF | 13.2
STLF | 14.6
ADLF | ≤ 0.25
HKLF | ≤ 0.25
QCLF | ≤ 0.25
KYLF | ≤ 0.25
FQLF | 6.28
TKLF | 18
LCCL | ≤ 0.25
GKCT | ≤ 0.25

— a collection of fitness landscapes (doi:10.1126/science.1257360)
